Test results as given in PubChem BioAssay (NCI).
Compounds without any hit were thinned out: in the full panel of roughly 83,000, 20% have a hit.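 Cells were grown in 96-well plates and exposed to the test compound at a single concentration for 48 hours; results are reported as percent growth, with values below 10 considered active.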 Unmarked numbers belong to inactive results. Active and inactive are the calls of the source.

Key:
Assay in all cases: NCI-60 one-dose screen, 48 h (100 = growth as untreated, 0 = no growth, -100 = all killed)
Settings in all cases: 10 µM unless noted
DU-145 prostate = test system: DU-145 prostate
K-562 leukemia = test system: K-562 leukemia
MALME-3M melanoma = test system: MALME-3M melanoma
MDA-MB-231 breast = test system: MDA-MB-231 breast
RXF 393 renal = test system: RXF 393 renal
SF-268 CNS = test system: SF-268 CNS
SF-295 CNS = test system: SF-295 CNS
SF-539 CNS = test system: SF-539 CNS
UACC-257 melanoma = test system: UACC-257 melanoma
M14 melanoma = test system: M14 melanoma
HCT-15 colon = test system: HCT-15 colon
HT29 colon = test system: HT29 colon
SNB-75 CNS = test system: SNB-75 CNS
SNB-19 CNS = test system: SNB-19 CNS
U251 CNS = test system: U251 CNS
PC-3 prostate = test system: PC-3 prostate
SK-MEL-5 melanoma = test system: SK-MEL-5 melanoma
UACC-62 melanoma = test system: UACC-62 melanoma
LOX IMVI melanoma = test system: LOX IMVI melanoma
SK-MEL-28 melanoma = test system: SK-MEL-28 melanoma

SMILES | growth (DU-145 prostate) | growth (K-562 leukemia) | growth (MALME-3M melanoma) | growth (MDA-MB-231 breast) | growth (RXF 393 renal) | growth (SF-268 CNS) | growth (SF-295 CNS) | growth (SF-539 CNS) | growth (UACC-257 melanoma) | growth (M14 melanoma) | growth (HCT-15 colon) | growth (HT29 colon) | growth (SNB-75 CNS) | growth (SNB-19 CNS) | growth (U251 CNS) | growth (PC-3 prostate) | growth (SK-MEL-5 melanoma) | growth (UACC-62 melanoma) | growth (LOX IMVI melanoma) | growth (SK-MEL-28 melanoma)
COC(=O)c1c2c(c(C)[n+]([O-])c1C)C(=O)C=C(NCc1ccc(F)c(Cl)c1)C2=O | -99% (active) | -7.41% (active) | -98.3% (active) | -25.6% (active) | -41.1% (active) | -9.98% (active) | -97.5% (active) | -89.7% (active) | -82.8% (active) | -88.4% (active) | -70.4% (active) | 3.68% (active) | -96.9% (active) | -48.5% (active) | -21.7% (active) | -1.13% (active) | -97.7% (active) | -70.8% (active) | -64.5% (active) | -11.8% (active)
COc1ccc(/C=C/C(=O)N2CCC(O)CC2)cc1OC1CCCC1 | 110% | 102% | 109% | 103% | 118% | 101% | 101% | 95.8% | 101% | 107% | 102% | 102% | 90.2% | 95.7% | 93% | 96.5% | 99.3% | 97.9% | 95.3% | 115%
Cc1nc(NN)c([N+](=O)[O-])c(NN)n1 | 109% | 93.6% | 106% | 107% | 160% | 102% | 98.5% | 95.2% | 99.3% | 98.2% | 105% | 108% | 114% | 109% | 102% | 104% | 99.4% | 97.3% | 111% | 108%
Nc1cccc2c(=S)c3ccccc3[nH]c12 | 113% | 91% | 102% | 68.3% | 95.1% | 92.5% | 97.3% | 96.9% | 99% | 102% | 95.4% | 117% | 94.6% | 89.8% | 104% | 82.5% | 91.4% | 87.6% | 88.5% | 114%
Clc1ccccc1Nc1ccc2nnc(-c3ccncc3)n2n1 | 114% | 47.6% | 112% | 108% | 96.2% | 101% | 93.9% | 92.7% | 114% | 112% | 91.8% | 99.2% | 96.2% | 107% | 97.4% | 75.7% | 97.9% | 98.4% | 96.1% | 122%
CCCCC(O)Cn1ncc(C(=O)OCC)c1NC(=O)NCc1ccccc1C(F)(F)F (stereo not given) | 102% | 71.8% | 93.2% | 92.2% | 106% | 97.7% | 94.3% | 95.9% | 93.7% | 95.2% | 98% | 107% | 92.6% | 94.4% | 95.3% | 86.6% | 95.9% | 87.6% | 98.4% | 111%
CN1CCN(C(=O)OCCOCCOC(=O)N2CCN(C)CC2)CC1 | 111% | 106% | 133% | 94.9% | 87.8% | 102% | 85.9% | 97.9% | 94.2% | 103% | 96.3% | 101% | 80.8% | 104% | 103% | 90.1% | 104% | 102% | 90.9% | 105%
CCC(C)[C@H]1O[C@]2(CC[C@@H]1C)C[C@@H]1C[C@@H](C/C=C(\C)[C@@H](OC3C[C@H](OC)C(O[C@H]4C[C@H](OC)[C@@H](O)[C@H](C)O4)[C@H](C)O3)[C@@H](C)/C=C/C=C3\CO[C@@H]4[C@H](O)C(C)=C[C@@H](C(=O)O1)[C@]34O)O2 (stereo not given in full) | 22.1% | 14.1% | 0.803% (active) | -15.6% (active) | -23.1% (active) | 25.1% | -36.7% (active) | -15.4% (active) | 47.3% | -73.1% (active) | 8.26% (active) | 4.41% (active) | -0.276% (active) | 33.1% | 31.5% | 1.52% (active) | -85.4% (active) | 18.4% | -83.1% (active) | -16.6% (active)
O=C(Nc1ccccc1)Oc1cccc2cccnc12 | 92.9% | 44.9% | 108% | 96.7% | 116% | 87.6% | 83.9% | 95.5% | 75.6% | 57.6% | 74.5% | 28.5% | 83% | 99.3% | 70.5% | 70.1% | 96.9% | 108% | 61% | 97.6%
O=c1[nH]c(=O)n(Cc2ccc(F)cc2)cc1F | 110% [50 µM] | 86.7% [50 µM] | 101% [50 µM] | 101% [50 µM] | 111% [50 µM] | 99.1% [50 µM] | 101% [50 µM] | 100% [50 µM] | 83.9% [50 µM] | 109% [50 µM] | 99.5% [50 µM] | 114% [50 µM] | 104% [50 µM] | 100% [50 µM] | 98.7% [50 µM] | 107% [50 µM] | 104% [50 µM] | 101% [50 µM] | 96.4% [50 µM] | 109% [50 µM]
O=C(NCc1cccnc1)c1ccc([N+](=O)[O-])o1 | -67.6% (active) | 22.1% | -61% (active) | 107% | -9.05% (active) | 33% | 20.8% | -30.9% (active) | -7.66% (active) | -81.2% (active) | -68.1% (active) | -68.5% (active) | -3.32% (active) | 16.8% | 4.88% (active) | 24.5% | 4.47% (active) | -67.9% (active) | -77.9% (active) | 17%
CCCCOC(=O)C1OC(Oc2ccc3c(C)cc(=O)oc3c2)[C@@H](OC(C)=O)C(OC(C)=O)C1OC(C)=O (stereo not given in full) | 104% | 106% | 89.1% | 104% | 106% | 97.4% | 96.1% | 96% | 93.9% | 93.9% | 99.2% | 104% | 86.3% | 99.1% | 100% | 104% | 101% | 97% | 94.5% | 108%
Clc1cccc(Cl)c1Nc1ccc2nnc(-c3ccncc3)n2n1 | 111% | 57.1% | 98.2% | 114% | 109% | 107% | 96% | 95.7% | 97.8% | 99.1% | 90.9% | 106% | 99.4% | 101% | 103% | 101% | 100% | 106% | 93.2% | 105%
CCCN1CCN(c2ccc3nc(-c4ccc5nc(-c6ccc(C(F)(F)F)cc6)[nH]c5c4)[nH]c3c2)CC1 | -95.3% (active) | -51.4% (active) | -64.7% (active) | -86.9% (active) | -70.4% (active) | -70.2% (active) | -58.4% (active) | -94.6% (active) | 96.5% | -59% (active) | -55.1% (active) | -44% (active) | 32.5% | -93.8% (active) | -82.2% (active) | -68% (active) | 37.2% | 72.9% | -92.9% (active) | -94.6% (active)
O=C(c1cnn2c1NC(c1ccc(F)cc1)C2)N1CCCCC1 (stereo not given) | 103% | 103% | 97.7% | 106% | 111% | 96.7% | 103% | 97.8% | 96.3% | 101% | 102% | 103% | 84.8% | 100% | 97.1% | 96.9% | 97.8% | 101% | 103% | 103%
